Results taken from PubChem BioAssay (NCATS).
Where “and” joins values, the source holds several entries; their conditions need not be identical. Equal entries are not always repeated. Results filed as inconclusive are left out. Calls of active or inactive are those of the source. Unless noted, calls follow the shape of the dose curve; as a rule, active = well fitted curve in either direction with a large enough effect (not every such curve was filed as active); inconclusive = small, poorly fitted or top-dose-only effect, or another doubt; inactive = flat fitted curve, though single readings scatter.

Tested on: not listed separately
Test: AP1 Signaling Pathway (AID 357);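 also: ME-180 reporter cells stimulated with EGF at its EC50 level; % is scaled to controls: 0 for no effect and ±100 for the full control effect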
Conditions: ME-180 (cervical carcinoma) AP-1-bla reporter, EGF-induced, beta-lactamase ratio, 5 h; at 17.2 µM (top of the series) unless noted
In short: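 Cells are seeded overnight, exposed to compound titrations and an EC50 level of EGF for 5 hours at 37 °C, then loaded with CCF4 dye for 2.5 hours. Beta-lactamase activity under the AP-1 element is read as a blue/green ratio.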

SMILES | activity change, negative = inhibition
Clc1ccccc1CN1CCc2sccc2C1 | -15.6% (inactive) and -18.3% (inactive)
COc1cc2ncnc(Nc3cccc(Cl)c3)c2cc1OC | -106% [at 38 µM] (active)
CCC(=O)O[C@]1(C(=O)CCl)[C@@H](C)C[C@H]2[C@@H]3CCC4=CC(=O)C=C[C@]4(C)[C@@]3(F)[C@@H](O)C[C@@]21C | 3.85% (inactive)
O=C(O)c1cn(C2CC2)c2cc(N3CCNCC3)c(F)cc2c1=O | 3.13% (inactive)
Nc1[nH]c(=O)ncc1F | 0.602% (inactive)
N[C@@H](C(=O)N[C@@H]1C(=O)N2C(C(=O)O)=C(Cl)CS[C@H]12)c1ccccc1 | 0.208% (inactive)
Cn1c(=O)c2c(ncn2CC(O)CO)n(C)c1=O (stereo not drawn) | 2.4% (inactive)
C1CCC(C(CC2CCCCN2)C2CCCCC2)CC1 (stereo not drawn) | 22.4% (inactive)
COc1ccccc1OCC(O)COC(N)=O (stereo not drawn) | 9.66% (inactive)
NS(=O)(=O)c1cc2c(cc1Cl)NC(C(Cl)Cl)NS2(=O)=O (stereo not drawn) | 12.3% (inactive)
Nc1nc(F)nc2c1ncn2[C@@H]1O[C@H](CO)[C@@H](O)[C@@H]1O | -4.13% (inactive)
CCN(CC)CC#CCOC(=O)C(O)(c1ccccc1)C1CCCCC1 (stereo not drawn) | -4.6% (inactive)
CC(C)(Sc1cc(C(C)(C)C)c(O)c(C(C)(C)C)c1)Sc1cc(C(C)(C)C)c(O)c(C(C)(C)C)c1 | 1.37% (inactive)
CCn1cc(C(=O)O)c(=O)c2cc(F)c(N3CCNCC3)cc21 | -6.52% (inactive) and 0.998% (inactive)
COc1cc([C@@H]2c3cc4c(cc3[C@H](O)[C@H]3COC(=O)[C@H]23)OCO4)cc(OC)c1OC | 20.7% (inactive)

Target: Cytochrome P450 1A2 (Homo sapiens) (UniProt P05177)
Test: p450-cyp1a2 (AID 410; calls by dose curve; also: potency is read from the fitted curve at half-maximal effect;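 as to activity change, negative = inhibition: -100% = full effect of reference inhibitor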)
Conditions: recombinant CYP1A2, luciferin-ME demethylation, luminescence; series mostly up to 25.6 µM; activity change, negative = inhibition: at the top concentration
In short: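 Luminescent readout of luciferin formed from Luciferin-ME by human CYP1A2; data normalized against complete inhibition by 57 uM furafylline. Enzyme 20nM, substrate 100uM at Km, 100mM KPO4 buffer, 60 min reaction at room temperature.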

Cytochrome P450 1A2 (Homo sapiens), sequence (P05177 whole entry, looked up): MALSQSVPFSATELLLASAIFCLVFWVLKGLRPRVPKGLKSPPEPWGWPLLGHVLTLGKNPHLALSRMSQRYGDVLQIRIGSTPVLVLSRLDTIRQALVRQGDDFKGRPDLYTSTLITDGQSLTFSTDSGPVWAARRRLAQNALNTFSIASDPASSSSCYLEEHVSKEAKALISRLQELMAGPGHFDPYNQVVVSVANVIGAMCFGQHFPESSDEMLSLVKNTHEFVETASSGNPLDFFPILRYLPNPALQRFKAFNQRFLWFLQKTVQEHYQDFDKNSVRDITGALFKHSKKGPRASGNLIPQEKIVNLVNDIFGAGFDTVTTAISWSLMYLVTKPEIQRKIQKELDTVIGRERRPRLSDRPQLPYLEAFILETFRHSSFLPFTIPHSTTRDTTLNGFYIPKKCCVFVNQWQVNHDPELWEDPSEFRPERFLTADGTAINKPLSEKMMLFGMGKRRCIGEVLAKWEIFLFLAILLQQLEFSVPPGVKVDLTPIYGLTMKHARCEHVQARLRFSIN

SMILES | activity change, negative = inhibition | Potency
O=C(O)c1cccnc1 | -3.4% (inactive) | –
O=c1oc2c(O)c(O)cc3c(=O)oc4c(O)c(O)cc1c4c23 | – | 15.8 µM (active)
CC1=CC(=O)c2ccccc2C1=O | – | 0.158 µM (active)

Tested on: not listed separately
Test: Cell Viability - BJ (AID 421; calls by dose curve;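 also: potency is read from the fitted curve at half-maximal effect; cells exposed to compound for 40 hours at 37 °C before readout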)
Conditions: BJ fibroblast viability, qHTS
In short: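 Cytotoxicity in human BJ foreskin fibroblasts is scored as loss of cellular ATP after a 40-hour exposure, measured by luciferase luminescence. Controls are DMSO and 100 uM tamoxifen.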

SMILES | Potency
Cc1ccnc2c1NC(=O)c1cccnc1N2C1CC1 | > 92 µM (inactive)
C[C@]12C=CC(=O)C=C1CC[C@@H]1[C@@H]2C(=O)C[C@@]2(C)[C@H]1CC[C@]2(O)C(=O)CO | > 92 µM (inactive)
O=C(N[C@H](CO)[C@H](O)c1ccc([N+](=O)[O-])cc1)C(Cl)Cl | > 92 µM (inactive)
CN(C)c1ccc(C(=C2C=CC(=[N+](C)C)C=C2)c2ccc(N(C)C)cc2)cc1 | 5.35 µM (active)
O=C(O)c1cc(=O)[nH]c(=O)[nH]1 | > 92 µM (inactive)
